Measured values as given in PubChem BioAssay AID1159580 (chemical genetic matrix, 2015).
In all, about 5,500 compounds went through this assay and about 2,000 (36%) were called active. About 18% were inconclusive and are not listed. Some of the results follow. Unmarked numbers belong to inactive results. Cut-off read from the data, not from the text of the source: active = normalized growth mostly below about 0.91 (no sharp cut-off); inconclusive = no clear call, values can overlap the other calls; inactive = mostly above about 0.92.

Experiment: chemical genetic growth profiling, strain panel (AID 1159580);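 note: tested at 20 µM; growth read once vehicle control cultures reached saturation at 30 °C; 1 = growth at the plate median or of vehicle wells; lower values mean less growth of the strain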
Conditions: growth OD

CCCOc1ccc2nc(NC(=O)OC)[nH]c2c1
normalized growth (S. cerevisiae deletion strains, locus YJR075W, strain HOC1, hits give low values): 0.992
normalized growth (S. cerevisiae deletion strains, locus YKL009W, strain mrt4, hits give low values): 0.99
normalized growth (S. cerevisiae deletion strains, locus YKL068W, hits give low values): 0.995
normalized growth (S. cerevisiae deletion strains, locus YKL085W, strain MDH1 (second series), hits give low values): 0.995
normalized growth (S. cerevisiae deletion strains, locus YKL085W, strain MDH1, hits give low values): 0.995
normalized growth (S. cerevisiae deletion strains, locus YKL160W, strain elf1, hits give low values): 1.02
normalized growth (S. cerevisiae deletion strains, locus YKL190W, strain CNB1, hits give low values): 1.02
normalized growth (S. cerevisiae deletion strains, locus YKR001C, strain vps1, hits give low values): 0.96
normalized growth (S. cerevisiae deletion strains, locus YKR026C, strain gcn3, hits give low values): 1.02
normalized growth (S. cerevisiae deletion strains, locus YKR091W, strain srl3, hits give low values): 1.01
normalized growth (S. cerevisiae deletion strains, locus YLL001W, strain dnm1, hits give low values): 1.01
normalized growth (S. cerevisiae deletion strains, locus YLL026W, hits give low values): 1.01
normalized growth (S. cerevisiae deletion strains, locus YLL041C, strain sdh2, hits give low values): 1.01
normalized growth (S. cerevisiae deletion strains, locus YLR027C, strain aat2, hits give low values): 1.01
normalized growth (S. cerevisiae deletion strains, locus YLR039C, strain RIC1, hits give low values): 0.833
normalized growth (S. cerevisiae deletion strains, locus YLR058C, strain SHM2, hits give low values): 0.99
normalized growth (S. cerevisiae deletion strains, locus YLR102C, strain apc9, hits give low values): 0.981
normalized growth (S. cerevisiae deletion strains, locus YLR113W, strain HOG1, hits give low values): 1.03
normalized growth (S. cerevisiae deletion strains, locus YLR221C, strain rsa3, hits give low values): 1.01
normalized growth (S. cerevisiae deletion strains, locus YLR258W, strain gsy2, hits give low values): 1.01
normalized growth (S. cerevisiae deletion strains, locus YLR262C, strain YPT6 (second series), hits give low values): 0.955
normalized growth (S. cerevisiae deletion strains, locus YLR262C, strain YPT6, hits give low values): 0.849
normalized growth (S. cerevisiae deletion strains, locus YLR268W, strain sec22, hits give low values): 0.971
normalized growth (S. cerevisiae deletion strains, locus YLR320W, strain mms22, hits give low values): 1.04
normalized growth (S. cerevisiae deletion strains, locus YLR330W, strain CHS5, hits give low values): 0.989
normalized growth (S. cerevisiae deletion strains, locus YLR342W, strain FKS1 (second series), hits give low values): 0.973
normalized growth (S. cerevisiae deletion strains, locus YLR342W, strain FKS1, hits give low values): 1.03
normalized growth (S. cerevisiae deletion strains, locus YLR357W, strain rsc2, hits give low values): 1.02
normalized growth (S. cerevisiae deletion strains, locus YLR370C, strain arc18, hits give low values): 1.02
normalized growth (S. cerevisiae deletion strains, locus YLR371W, strain rom2, hits give low values): 0.983
normalized growth (S. cerevisiae deletion strains, locus YLR384C, strain iki3, hits give low values): 1.01
normalized growth (S. cerevisiae deletion strains, locus YLR418C, strain cdc73, hits give low values): 0.878
normalized growth (S. cerevisiae deletion strains, locus YML016C, strain PPZ1, hits give low values): 0.983
normalized growth (S. cerevisiae deletion strains, locus YML032C, strain rad52, hits give low values): 0.982
normalized growth (S. cerevisiae deletion strains, locus YML120C, strain ndi1, hits give low values): 1.02
normalized growth (S. cerevisiae deletion strains, locus YML124C, strain tub3, hits give low values): 0.88 (active)
normalized growth (S. cerevisiae deletion strains, locus YMR058W, strain fet3, hits give low values): 1.01
normalized growth (S. cerevisiae deletion strains, locus YMR078C, strain ctf18, hits give low values): 0.979
normalized growth (S. cerevisiae deletion strains, locus YMR125W, strain sto1, hits give low values): 1.02
normalized growth (S. cerevisiae deletion strains, locus YMR129W, hits give low values): 1.02
normalized growth (S. cerevisiae deletion strains, locus YMR205C, strain PFK2, hits give low values): 1.03
normalized growth (S. cerevisiae deletion strains, locus YMR223W, strain ubp8, hits give low values): 0.96
normalized growth (S. cerevisiae deletion strains, locus YMR231W, strain pep5, hits give low values): 1.01
normalized growth (S. cerevisiae deletion strains, locus YMR263W, strain SAP30, hits give low values): 0.989
normalized growth (S. cerevisiae deletion strains, locus YMR307W, strain GAS1, hits give low values): 0.844
normalized growth (S. cerevisiae deletion strains, locus YNL067W, strain RPL9B, hits give low values): 1.01
normalized growth (S. cerevisiae deletion strains, locus YNL071W, strain lat1, hits give low values): 1.02
normalized growth (S. cerevisiae deletion strains, locus YNL128W, strain TEP1, hits give low values): 0.975
normalized growth (S. cerevisiae deletion strains, locus YNL153C, strain GIM3, hits give low values): 0.438 (active)
normalized growth (S. cerevisiae deletion strains, locus YNL183C, strain NPR1, hits give low values): 1.01
normalized growth (S. cerevisiae deletion strains, locus YNL209W, strain ssb2, hits give low values): 1.02
normalized growth (S. cerevisiae deletion strains, locus YNL233W, strain BNI4, hits give low values): 1.01
normalized growth (S. cerevisiae deletion strains, locus YNL248C, strain rpa49, hits give low values): 1.02
normalized growth (S. cerevisiae deletion strains, locus YNL250W, strain rad50, hits give low values): 0.98
normalized growth (S. cerevisiae deletion strains, locus YNL271C, strain bni1, hits give low values): 0.986
normalized growth (S. cerevisiae deletion strains, locus YNL298W, strain CLA4, hits give low values): 0.965
normalized growth (S. cerevisiae deletion strains, locus YNL307C, strain MCK1, hits give low values): 0.972
normalized growth (S. cerevisiae deletion strains, locus YNL322C, strain KRE1 (second series), hits give low values): 1
normalized growth (S. cerevisiae deletion strains, locus YNL322C, strain KRE1, hits give low values): 1
normalized growth (S. cerevisiae deletion strains, locus YNR049C, strain mso1, hits give low values): 1.01
normalized growth (S. cerevisiae deletion strains, locus YNR052C, strain pop2, hits give low values): 0.977
normalized growth (S. cerevisiae deletion strains, locus YOL006C, strain TOP1, hits give low values): 0.983
normalized growth (S. cerevisiae deletion strains, locus YOL012C, strain htz1): 0.822
normalized growth (S. cerevisiae deletion strains, locus YOL147C, strain pex11, hits give low values): 0.975
normalized growth (S. cerevisiae deletion strains, locus YOR001W, strain rrp6, hits give low values): 1.02
normalized growth (S. cerevisiae deletion strains, locus YOR061W, strain CKA2, hits give low values): 0.992
normalized growth (S. cerevisiae deletion strains, locus YOR069W, strain VPS5, hits give low values): 0.993
normalized growth (S. cerevisiae deletion strains, locus YOR070C, strain gyp1, hits give low values): 1.01
normalized growth (S. cerevisiae deletion strains, locus YOR080W, strain dia2, hits give low values): 1.02
normalized growth (S. cerevisiae deletion strains, locus YOR083W, strain WHI5, hits give low values): 1.02
normalized growth (S. cerevisiae deletion strains, locus YOR106W, strain vam3, hits give low values): 0.999
normalized growth (S. cerevisiae deletion strains, locus YOR136W, strain idh2, hits give low values): 0.995
normalized growth (S. cerevisiae deletion strains, locus YOR144C, strain elg1, hits give low values): 0.988
normalized growth (S. cerevisiae deletion strains, locus YOR184W, strain ser1, hits give low values): 0.957
normalized growth (S. cerevisiae deletion strains, locus YOR231W, strain MKK1, hits give low values): 1.07
normalized growth (S. cerevisiae deletion strains, locus YOR265W, strain rbl2, hits give low values): 1.01
normalized growth (S. cerevisiae deletion strains, locus YOR270C, strain vph1, hits give low values): 1.02
normalized growth (S. cerevisiae deletion strains, locus YOR290C, strain snf2, hits give low values): 1.01
normalized growth (S. cerevisiae deletion strains, locus YOR316C, strain cot1, hits give low values): 0.983
normalized growth (S. cerevisiae deletion strains, locus YPL051W, strain arl3, hits give low values): 1.01
normalized growth (S. cerevisiae deletion strains, locus YPL078C, strain atp4, hits give low values): 1.02
normalized growth (S. cerevisiae deletion strains, locus YPL106C, strain sse1, hits give low values): 1.02
normalized growth (S. cerevisiae deletion strains, locus YPL240C, strain hsp82, hits give low values): 1.01
normalized growth (S. cerevisiae deletion strains, locus YPL241C, strain CIN2, hits give low values): 0.606 (active)
normalized growth (S. cerevisiae deletion strains, locus YPL256C, strain CLN2, hits give low values): 1.02
normalized growth (S. cerevisiae deletion strains, locus YPR119W, strain clb2, hits give low values): 0.987
normalized growth (S. cerevisiae deletion strains, locus YPR141C, strain kar3, hits give low values): 0.993
normalized growth (S. cerevisiae deletion strains, locus YPR163C, strain tif3, hits give low values): 0.982
normalized growth (S. cerevisiae deletion strains, locus YPR167C, strain met16, hits give low values): 0.977
normalized growth (S. cerevisiae deletion strains, strain wtn01, hits give low values): 0.967
normalized growth (S. cerevisiae strains, strain wild type, hits give low values): 0.995
